Among all 5,500 compounds or so, about 2,000 (36%) were called active. Roughly 18% stayed inconclusive and do not appear here. No stated cut-off is given here; in the data, active means normalized growth mostly below about 0.91 (no sharp cut-off); inconclusive means no clear call, values can overlap the other calls; inactive means mostly above about 0.92. The list shows a part of the results.
Experiment: chemical genetic growth profiling, strain panel (AID 1159580);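 further: tested at 20 µM; growth read once vehicle control cultures reached saturation at 30 °C; 1 = growth at the plate median or of vehicle wells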
Conditions: growth OD

Measured: normalized growth

COc1c2ccoc2cc2oc(C)cc(=O)c12
inactive: S. cerevisiae deletion strains, locus YKL009W, strain mrt4, stronger effect = lower value 0.965 | S. cerevisiae deletion strains, locus YKL068W, stronger effect = lower value 0.982 | S. cerevisiae deletion strains, locus YKL085W, strain MDH1 (second series), stronger effect = lower value 0.974 | S. cerevisiae deletion strains, locus YKL085W, strain MDH1, stronger effect = lower value 0.974 | S. cerevisiae deletion strains, locus YKL160W, strain elf1, stronger effect = lower value 0.993 | S. cerevisiae deletion strains, locus YKL190W, strain CNB1, stronger effect = lower value 0.978 | S. cerevisiae deletion strains, locus YKR001C, strain vps1, stronger effect = lower value 0.961 | S. cerevisiae deletion strains, locus YKR026C, strain gcn3, stronger effect = lower value 0.982 | S. cerevisiae deletion strains, locus YKR091W, strain srl3, stronger effect = lower value 0.998 | S. cerevisiae deletion strains, locus YLL001W, strain dnm1, stronger effect = lower value 0.998 | S. cerevisiae deletion strains, locus YLL026W, stronger effect = lower value 0.992 | S. cerevisiae deletion strains, locus YLL041C, strain sdh2, stronger effect = lower value 1.01 | S. cerevisiae deletion strains, locus YLR027C, strain aat2, stronger effect = lower value 0.997 | S. cerevisiae deletion strains, locus YLR039C, strain RIC1, stronger effect = lower value 0.968 | S. cerevisiae deletion strains, locus YLR058C, strain SHM2, stronger effect = lower value 0.936 | S. cerevisiae deletion strains, locus YLR102C, strain apc9, stronger effect = lower value 0.992 | S. cerevisiae deletion strains, locus YLR113W, strain HOG1, stronger effect = lower value 1.1 | S. cerevisiae deletion strains, locus YLR221C, strain rsa3, stronger effect = lower value 0.987 | S. cerevisiae deletion strains, locus YLR258W, strain gsy2, stronger effect = lower value 0.987 | S. cerevisiae deletion strains, locus YLR262C, strain YPT6 (second series), stronger effect = lower value 1.03 | S. cerevisiae deletion strains, locus YLR262C, strain YPT6, stronger effect = lower value 0.92 | S. cerevisiae deletion strains, locus YLR268W, strain sec22, stronger effect = lower value 1.02 | S. cerevisiae deletion strains, locus YLR320W, strain mms22, stronger effect = lower value 0.993 | S. cerevisiae deletion strains, locus YLR330W, strain CHS5, stronger effect = lower value 0.986 | S. cerevisiae deletion strains, locus YLR342W, strain FKS1 (second series), stronger effect = lower value 1.01 | S. cerevisiae deletion strains, locus YLR342W, strain FKS1, stronger effect = lower value 0.984 | S. cerevisiae deletion strains, locus YLR357W, strain rsc2, stronger effect = lower value 0.98 | S. cerevisiae deletion strains, locus YLR370C, strain arc18, stronger effect = lower value 0.992 | S. cerevisiae deletion strains, locus YLR371W, strain rom2, stronger effect = lower value 0.986 | S. cerevisiae deletion strains, locus YLR384C, strain iki3, stronger effect = lower value 1 | S. cerevisiae deletion strains, locus YML016C, strain PPZ1, stronger effect = lower value 0.977 | S. cerevisiae deletion strains, locus YML032C, strain rad52, stronger effect = lower value 0.912 | S. cerevisiae deletion strains, locus YML120C, strain ndi1, stronger effect = lower value 1.02 | S. cerevisiae deletion strains, locus YML124C, strain tub3, stronger effect = lower value 0.99 | S. cerevisiae deletion strains, locus YMR058W, strain fet3, stronger effect = lower value 1 | S. cerevisiae deletion strains, locus YMR078C, strain ctf18, stronger effect = lower value 0.977 | S. cerevisiae deletion strains, locus YMR125W, strain sto1, stronger effect = lower value 0.997 | S. cerevisiae deletion strains, locus YMR129W, stronger effect = lower value 0.999 | S. cerevisiae deletion strains, locus YMR205C, strain PFK2, stronger effect = lower value 1.01 | S. cerevisiae deletion strains, locus YMR223W, strain ubp8, stronger effect = lower value 0.956 | S. cerevisiae deletion strains, locus YMR231W, strain pep5, stronger effect = lower value 1.01 | S. cerevisiae deletion strains, locus YMR307W, strain GAS1, stronger effect = lower value 0.961 | S. cerevisiae deletion strains, locus YNL067W, strain RPL9B, stronger effect = lower value 0.96 | S. cerevisiae deletion strains, locus YNL071W, strain lat1, stronger effect = lower value 0.993 | S. cerevisiae deletion strains, locus YNL128W, strain TEP1, stronger effect = lower value 0.943 | S. cerevisiae deletion strains, locus YNL153C, strain GIM3, stronger effect = lower value 0.93 | S. cerevisiae deletion strains, locus YNL183C, strain NPR1, stronger effect = lower value 0.983 | S. cerevisiae deletion strains, locus YNL209W, strain ssb2, stronger effect = lower value 0.983 | S. cerevisiae deletion strains, locus YNL233W, strain BNI4, stronger effect = lower value 0.924 | S. cerevisiae deletion strains, locus YNL248C, strain rpa49, stronger effect = lower value 1 | S. cerevisiae deletion strains, locus YNL250W, strain rad50, stronger effect = lower value 0.987 | S. cerevisiae deletion strains, locus YNL271C, strain bni1, stronger effect = lower value 0.986 | S. cerevisiae deletion strains, locus YNL298W, strain CLA4, stronger effect = lower value 0.975 | S. cerevisiae deletion strains, locus YNL307C, strain MCK1, stronger effect = lower value 0.991 | S. cerevisiae deletion strains, locus YNL322C, strain KRE1 (second series), stronger effect = lower value 0.984 | S. cerevisiae deletion strains, locus YNL322C, strain KRE1, stronger effect = lower value 0.976 | S. cerevisiae deletion strains, locus YNR049C, strain mso1, stronger effect = lower value 0.993 | S. cerevisiae deletion strains, locus YNR052C, strain pop2, stronger effect = lower value 0.977 | S. cerevisiae deletion strains, locus YOL006C, strain TOP1, stronger effect = lower value 0.946 | S. cerevisiae deletion strains, locus YOL012C, strain htz1 1.83 | S. cerevisiae deletion strains, locus YOL147C, strain pex11, stronger effect = lower value 0.984 | S. cerevisiae deletion strains, locus YOR001W, strain rrp6, stronger effect = lower value 0.982 | S. cerevisiae deletion strains, locus YOR061W, strain CKA2, stronger effect = lower value 0.959 | S. cerevisiae deletion strains, locus YOR069W, strain VPS5, stronger effect = lower value 0.993 | S. cerevisiae deletion strains, locus YOR070C, strain gyp1, stronger effect = lower value 0.984 | S. cerevisiae deletion strains, locus YOR080W, strain dia2, stronger effect = lower value 1.02 | S. cerevisiae deletion strains, locus YOR083W, strain WHI5, stronger effect = lower value 0.994 | S. cerevisiae deletion strains, locus YOR106W, strain vam3, stronger effect = lower value 0.994 | S. cerevisiae deletion strains, locus YOR136W, strain idh2, stronger effect = lower value 0.996 | S. cerevisiae deletion strains, locus YOR144C, strain elg1, stronger effect = lower value 0.989 | S. cerevisiae deletion strains, locus YOR184W, strain ser1, stronger effect = lower value 0.967 | S. cerevisiae deletion strains, locus YOR231W, strain MKK1, stronger effect = lower value 1.07 | S. cerevisiae deletion strains, locus YOR265W, strain rbl2, stronger effect = lower value 1 | S. cerevisiae deletion strains, locus YOR270C, strain vph1, stronger effect = lower value 0.997 | S. cerevisiae deletion strains, locus YOR290C, strain snf2, stronger effect = lower value 0.974 | S. cerevisiae deletion strains, locus YOR316C, strain cot1, stronger effect = lower value 0.995 | S. cerevisiae deletion strains, locus YPL051W, strain arl3, stronger effect = lower value 0.979 | S. cerevisiae deletion strains, locus YPL078C, strain atp4, stronger effect = lower value 0.992 | S. cerevisiae deletion strains, locus YPL106C, strain sse1, stronger effect = lower value 0.95 | S. cerevisiae deletion strains, locus YPL240C, strain hsp82, stronger effect = lower value 0.99 | S. cerevisiae deletion strains, locus YPL241C, strain CIN2, stronger effect = lower value 0.976 | S. cerevisiae deletion strains, locus YPL256C, strain CLN2, stronger effect = lower value 1.05 | S. cerevisiae deletion strains, locus YPR119W, strain clb2, stronger effect = lower value 0.986 | S. cerevisiae deletion strains, locus YPR141C, strain kar3, stronger effect = lower value 0.984 | S. cerevisiae deletion strains, locus YPR163C, strain tif3, stronger effect = lower value 0.978 | S. cerevisiae deletion strains, locus YPR167C, strain met16, stronger effect = lower value 0.991 | S. cerevisiae deletion strains, strain wtn01, stronger effect = lower value 1.03 | S. cerevisiae strains, strain wild type, stronger effect = lower value 0.965
active: S. cerevisiae deletion strains, locus YLR418C, strain cdc73, stronger effect = lower value 0.835

Reference: PubChem BioAssay AID1159580 (chemical genetic matrix, 2015)
